# The supplement of paper PMC10127200
# Where a name gives a salt, the structure may show the parent alone.
# What was measured:
# Experiment in all cases: Euclidean distance of Cell Painting phenotypic profile (signed KS, 77 features) to DMSO centroid (dimensionless distance); higher = stronger phenotypic change vs DMSO (phenoactivity)
# Settings in all cases: 48 h; 5 or 10 uM (library dependent)
# [1] = test system: 786-O
# In short: (§1)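 Library compounds were applied at 10 or 5 uM, depending on the library, with 0.1% DMSO final, for 48 h to five cancer lines and a healthy fibroblast line. After staining, cells were imaged confocally at 20X across 9 fields per well, and Harmony extracted 77 features, each scored as a signed Kolmogorov-Smirnov statistic against vehicle wells on the same plate. Phenoactivity is the Euclidean distance between each profile and the median vehicle profile, with profiles first plate-position corrected, correlation-weighted and averaged over replicates at the top dose.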
# [2] = test system: A549
# In short: as §1
# [3] = test system: DU145
# In short: as §1
# [4] = test system: FB
# In short: as §1
# [5] = test system: HEPG2
# In short: as §1
# [6] = test system: OVCAR4
# In short: as §1
SMILES,Euclidean distance [1],Euclidean distance [2],Euclidean distance [3],Euclidean distance [4],Euclidean distance [5],Euclidean distance [6]
CC(=O)[C@H]1CC[C@H]2[C@@H]3CC[C@H]4C[C@H](O)CC[C@]4(C)[C@H]3CC[C@]12C [Allopregnanolone],0.735,0.818,1.1,1.22,0.709,1.64
COc1cc2c(cc1OC)[C@@]13CCN4CC5=CCO[C@H]6CC(=O)N2[C@H]1[C@H]6[C@H]5C[C@H]43 [Brucine sulfate salt hydrate],1.36,0.862,0.987,1.47,0.722,0.846
O=P(O)(NCCCl)NCCCl [Palifosfamide],1.23,0.923,1.53,1.11,0.698,1.21
CN1C[C@H](C(=O)N[C@]2(C)O[C@@]3(O)[C@@H]4CCCN4C(=O)[C@H](Cc4ccccc4)N3C2=O)C[C@@H]2c3cccc4[nH]cc(c34)C[C@H]21 [Dihydroergotamine Mesylate],1.1,1.93,0.862,1.05,1.1,1.25
O=c1[nH]c2ccccc2n1C1CCN(CCCC(c2ccc(F)cc2)c2ccc(F)cc2)CC1 [Pimozide],1.83,3.09,1.3,1.12,0.874,0.955
CCN(CC)CCOC(=O)C(O)(c1ccccc1)c1ccccc1 [Benactyzine hydrochloride],1.27,0.786,1.33,0.83,0.592,1.71
O=C(CBr)N1CC([N+](=O)[O-])([N+](=O)[O-])C1,0.949,1.3,0.88,0.833,0.776,0.926
COc1cc(-n2c(=S)[nH]c3ccccc3c2=O)c(Cl)cc1Cl [Mdivi-1],1.11,1.02,0.97,1.3,0.841,0.792
CN1[C@@H]2CC[C@H]1C[C@@H](OC(=O)C(CO)c1ccccc1)C2 (some centres undefined) [Atropine sulfate monohydrate],0.718,0.691,0.677,0.688,0.719,1.53
CN1[C@@H]2CC[C@H]1C[C@@H](OC(=O)[C@H](CO)c1ccccc1)C2 [Hyoscyamine],0.984,0.92,0.681,0.505,0.646,1.31
S=C=NCc1ccccc1 [Benzyl isothiocyanate],4.42,2.5,3.41,2.02,3.28,1.82
CCc1c(C(=O)C(N)=O)c2c(OCC(=O)O)cccc2n1Cc1ccccc1,0.933,1.14,1.33,0.633,0.812,0.982
C[C@@H]1O[C@@H](O[C@H]2C[C@@H](O)[C@]3(CO)[C@H]4[C@H](O)C[C@]5(C)[C@@H](C6=CC(=O)OC6)CC[C@]5(O)[C@@H]4CC[C@]3(O)C2)[C@H](O)[C@H](O)[C@H]1O [Ouabain],6.72,6.03,6.56,4.56,3.34,7.06
CC[C@H]1[C@@H]2C[C@H]3[C@@H]4N(C)c5ccccc5[C@]45C[C@@H]([C@@H]2[C@H]5O)N3[C@@H]1O [Ajmaline],1.39,0.849,1.04,0.914,0.486,1.05
CC1(C)S[C@@H]2[C@H](N)C(=O)N2[C@H]1C(=O)O [6-Aminopenicillanic acid],1.51,0.648,1.01,0.903,0.75,1.5
Cc1ccccc1-n1c(CF)nc2ccc(N)cc2c1=O [Afloqualone],0.926,0.643,0.714,1.21,0.422,0.949
O=C(O)CNC(=O)C1C(=O)N(C2CCCCC2)C(=O)N(C2CCCCC2)C1=O,1.18,0.61,1.4,1.16,1.1,0.706
O=C(Oc1ccc([N+](=O)[O-])cc1)N1CCC(C(O)(c2ccc3c(c2)OCO3)c2ccc3c(c2)OCO3)CC1,1.24,1.34,1.4,1.86,1.15,1.12
C=C(C)[C@H]1Cc2c(ccc3c2O[C@@H]2COc4cc(OC)c(OC)cc4[C@@H]2C3=O)O1 [Rotenone (Barbasco)],2.48,2.97,3.54,2.77,2.94,2.89
CC(C)(C)c1cc(C=C(C#N)C#N)cc(Br)c1O,1.41,1.74,0.863,1.1,1.39,1.52
CC(=O)OCC1=C(C(=O)O)N2C(=O)[C@@H](N)[C@H]2SC1 [7-Aminocephalosporanic acid],1.45,0.819,1.16,1,0.55,0.832
CC(C)(C)NCC(O)c1ccccc1Cl (centres undefined) [Tulobuterol hydrochloride],0.975,0.768,0.82,0.711,0.75,1.75
CC[C@H](C)[C@@H]([C@@H](CC(=O)N1CCC[C@H]1[C@H](OC)[C@@H](C)C(=O)N[C@H](C)[C@@H](O)c1ccccc1)OC)N(C)C(=O)[C@@H](NC(=O)[C@@H](NC)C(C)C)C(C)C [Monomethyl auristatin E (MMAE)],3.13,2.69,4.69,2.93,3.85,3.16
O=C(O)CNC(=O)c1c(O)c2ccccc2n(Cc2ccccc2)c1=O,0.98,0.849,1.14,1.06,0.682,0.719
